In the library only some 6.8% were active in any assay of this set; here they are far more common.
A340 absorber: absorbance at 340 nm | compound absorbance at 340 nm, fold over control | fold change at 10 µM | 65,000 tested, under 10 active | AID 708;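 active means at 10 µM dose, initial 340 nm absorbance at least 2 fold that of control wells; inactive means change under 2 fold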;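 further: initial absorbance extrapolated from kinetic A340 decline of NADH oxidation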
DPM-DC inhibit: S. pneumoniae DPM-DC inhibition | purified DPM-DC, PK/LDH coupled NADH fluorescence | calls only at 10 µM | hit rate 0.49% among 65,000;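 active means the 320 compounds with the highest percent inhibition in the single-dose primary screen, excluding strongly autofluorescent ones, cut at about 32% in these data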;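 further: kinetic rate of NADH fluorescence loss reporting ADP formed by the decarboxylase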
NADH coupling: inhibition of NAD/NADH coupling enzymes, library profiling; hit rate 0.02% among 65,000; IC50, µM (series often up to 10 µM), without a hit: at the top dose inhibition; AID 774; coupled PK/LDH NADH assays, four targets;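 active means single-dose screening hits from any of four coupled enzyme assays that gave an IC50 when retested across doses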;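 further: the DPM-DC format reads NADH fluorescence rather than 340 nm absorbance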
Autofluor 339: intrinsic fluorescence of library compounds, ex339/em460 – biochemical, MLSMR library, data from DPM-DC assay, artefact control, profiling panel; compound autofluorescence, ex339/em460 nm, NADH buffer; stronger effect = higher value; 1 = no-compound wells, NADH background; fluorescence fold increase at 10 µM; hit rate 5.5% among 65,000;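 active means at 10 µM, mean starting fluorescence two-fold or more over control wells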;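 further: signal is the first read of a kinetic run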
Spn MK inh: inhibitors of Streptococcus pneumoniae mevalonate kinase; purified MK, PK/LDH-coupled NADH absorbance 340 nm; inhibition, % at 10 µM; hit rate 0.48% among 65,000; AID 555;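 active means ranked among the strongest by inhibition in the single 10 µM screen, a fixed top-ranked set picked for dose follow-up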
Spn PMK inh: blocks S. pneumoniae phosphomevalonate kinase; hit rate 0.49% among 65,000; purified PMK, PK/LDH-coupled NADH absorbance 340 nm; inhibition, % at 10 µM;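 active means top-ranked compounds by inhibition in the single 10 µM screen, taking a fixed number of the strongest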;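 further: 0% = full reaction with DMSO carrier and 100% = background rate without enzyme reaction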
Numbers without * were called inactive.

O=C1CCN2C=Nc3cccc4ccc1c2c34 was read as A340 absorber 1.07, NADH coupling 3.0%, Autofluor 339 3.2*, Spn MK inh 0.0 and Spn PMK inh 5.0.
Screening COc1ccc2[nH]c3c(N4CCN(Cc5ccc6c(c5)OCO6)CC4)ncnc3c2c1 returned A340 absorber 1.08, NADH coupling 5.0%, Autofluor 339 2.33*, Spn MK inh 9.0 and Spn PMK inh 0.0.
Screening Cc1cc2c(c(=O)o1)C(Cc1ccccc1)C(C#N)=C(N)O2 (centres undefined) returned A340 absorber 1, DPM-DC inhibit inactive, NADH coupling 3.0%, Autofluor 339 1.05, Spn MK inh 0.0 and Spn PMK inh 3.0.
Screening CCC(CC)NC(=O)c1n[nH]c(=O)c2ccccc12 returned A340 absorber 1.02, DPM-DC inhibit inactive, NADH coupling 0.0%, Autofluor 339 1.03, Spn MK inh 0.0 and Spn PMK inh 0.0.
Cc1ccnc(N2CCC(C(=O)Nc3ccc4c(c3)OCO4)CC2)n1 was read as A340 absorber 1, DPM-DC inhibit inactive, NADH coupling 7.0%, Autofluor 339 1.31, Spn MK inh 9.0 and Spn PMK inh 12.0.
CCCc1cc(C(=O)Nc2sc3c(c2C(=O)OCC)CCCC3)no1 was read as A340 absorber 1.1, NADH coupling 5.0%, Autofluor 339 2.08*, Spn MK inh 5.0 and Spn PMK inh 4.0.
`CCN(CC)CC(=O)Nc1ccc(-c2nc3cc(NC(=O)CN(CC)CC)ccc3o2)cc1` gave A340 absorber 1.06, NADH coupling 4.0%, Autofluor 339 2.97*, Spn MK inh 5.0 and Spn PMK inh 12.0.
Screening Cc1ccc(CCNC(=O)C2CCC(=O)N2C2CCCC2)cc1 (centres undefined) returned A340 absorber 0.97, DPM-DC inhibit inactive, NADH coupling 3.0%, Autofluor 339 1.01, Spn MK inh 0.0 and Spn PMK inh 9.0.
Screening Cn1c(NC(=O)c2ccc(F)c(F)c2)cc(=O)n(C)c1=O returned A340 absorber 1.06, DPM-DC inhibit inactive, NADH coupling 3.0%, Autofluor 339 1.06, Spn MK inh 4.0 and Spn PMK inh 4.0.
O=c1c2cc(N3CCOCC3)ccc2[nH]c(=S)n1CCN1CCCC1 was read as A340 absorber 1.1, DPM-DC inhibit inactive, NADH coupling 7.0%, Autofluor 339 2.56*, Spn MK inh 4.0 and Spn PMK inh 5.0.
`O=C(C1CC1)N1CCc2cc(S(=O)(=O)N(CCO)Cc3ccccc3)ccc21` gave A340 absorber 1, DPM-DC inhibit inactive, NADH coupling 2.0%, Autofluor 339 1.1, Spn MK inh 7.0 and Spn PMK inh 5.0.
COc1cc(C(=O)N2CCC(NC(=O)C(Cc3ccccc3C)NC(C)=O)CC2)cc(OC)c1OC (centres undefined) was read as A340 absorber 1.02, DPM-DC inhibit inactive, NADH coupling 6.0%, Autofluor 339 1.05, Spn MK inh 6.0 and Spn PMK inh 12.0.
`Cc1c(OCC(=O)OC(C)C)ccc2c3c(c(=O)oc12)CCC3` gave A340 absorber 1.13, DPM-DC inhibit inactive, NADH coupling 6.0%, Autofluor 339 1.83, Spn MK inh 5.0 and Spn PMK inh 4.0.
CC(C)CN(CC(C)C)S(=O)(=O)N1CCC(C(=O)NC2CCCCCCC2)CC1 was read as A340 absorber 0.99, DPM-DC inhibit inactive, NADH coupling 10.0%, Autofluor 339 1.02, Spn MK inh 1.0 and Spn PMK inh 30.0*.
Screening Cc1onc(-c2ccccc2)c1C(=O)Nc1nnc(-c2ccncc2)s1 returned A340 absorber 1.19, NADH coupling 8.0%, Autofluor 339 3.76*, Spn MK inh 6.0 and Spn PMK inh 10.0.
Cc1cc(N2CCOCC2)nc2cc(O)ccc12 was read as A340 absorber 1.14, NADH coupling 4.0%, Autofluor 339 2.19*, Spn MK inh 5.0 and Spn PMK inh 3.0.
Screening COc1ccc(CCNC(=O)CC2Nc3ccccc3NC2=O)cc1OC (centres undefined) returned A340 absorber 1.04, DPM-DC inhibit inactive, NADH coupling 11.0%, Autofluor 339 1.36, Spn MK inh 4.0 and Spn PMK inh 15.0.
c1coc(CNc2nc(N3CCCCC3)nc3ccccc23)c1 was read as A340 absorber 0.99, NADH coupling 13.0%, Autofluor 339 3.7*, Spn MK inh 13.0 and Spn PMK inh 13.0.

High-throughput results from PubChem BioAssay.
